We go through six sequences from publication PMC4081100, “A DNA-binding-site landscape and regulatory network analysis for NAC transcription factors in Arabidopsis thaliana”.

Common to all, as to experiment: universal protein binding microarray (PBM); transcription factors of Arabidopsis thaliana; high values mean tight binding
The target of one test is T1, GST-ANAC092(1-176) (Arabidopsis thaliana, UniProt Q9FKA0 1-176).
T1 sequence: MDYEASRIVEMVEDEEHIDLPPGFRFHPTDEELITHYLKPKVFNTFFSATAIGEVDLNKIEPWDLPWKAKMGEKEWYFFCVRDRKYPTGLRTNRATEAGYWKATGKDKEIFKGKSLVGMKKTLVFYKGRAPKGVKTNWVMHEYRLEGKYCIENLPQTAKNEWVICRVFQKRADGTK
As to conditions: protein: recombinant; tags: GST; chain copies: 2; dsDNA, one strand shown. Put shortly:
(§1)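 Binding is expressed as the normalised enrichment score (E-score). Proteins carrying a GST tag, whether NAC-domain, full-length or DNA-binding-domain forms, were induced in cells, and zinc acetate was added for zinc-finger proteins. After purification on glutathione–Sepharose 4B and quantification by A280 or anti-GST western blot, each was applied in duplicate at 200 to 500 nM final to custom all-10-mer Agilent 4 × 180K arrays made double-stranded by primer extension. Gapped and ungapped 8-mers were scored.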

For the next test, the target named is GST-NTL6(1-168) (Arabidopsis thaliana, UniProt Q9SCK6 1-168). As to conditions: protein: recombinant; tags: GST; chain copies: 2; dsDNA, one strand shown. The procedure, abridged:
as §1

A further test addresses T2, GST-ANAC019 NAC domain (Arabidopsis thaliana, UniProt Q9C932 14-162).
T2 sequence: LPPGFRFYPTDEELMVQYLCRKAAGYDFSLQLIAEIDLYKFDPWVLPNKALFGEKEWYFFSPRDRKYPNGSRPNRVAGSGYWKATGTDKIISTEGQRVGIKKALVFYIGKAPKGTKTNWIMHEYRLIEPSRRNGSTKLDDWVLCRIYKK
As to conditions: protein: recombinant; tags: GST; chain copies: 2; dsDNA, one strand shown. Put shortly:
as §1

A further test concerns the target T3, GST-ANAC055(1-171) (Arabidopsis thaliana, UniProt Q9LDY8 1-171).
T3 sequence: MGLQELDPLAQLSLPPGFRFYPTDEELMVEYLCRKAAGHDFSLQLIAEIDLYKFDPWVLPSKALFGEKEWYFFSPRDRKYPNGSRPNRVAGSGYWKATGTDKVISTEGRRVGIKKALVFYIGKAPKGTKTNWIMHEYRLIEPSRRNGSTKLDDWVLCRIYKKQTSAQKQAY
The note with it: protein: recombinant; tags: GST; chain copies: 2; dsDNA, one strand shown. The procedure, abridged:
as §1

Another test has as its target T4, GST-ATAF1 NAC domain (Arabidopsis thaliana, UniProt Q39013 7-158).
T4 sequence: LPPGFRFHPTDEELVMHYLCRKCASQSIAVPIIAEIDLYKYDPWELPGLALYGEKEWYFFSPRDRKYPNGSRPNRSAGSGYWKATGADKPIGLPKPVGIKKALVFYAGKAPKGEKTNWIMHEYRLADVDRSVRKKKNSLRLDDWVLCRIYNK
The note with it: protein: recombinant; tags: GST; chain copies: 2; dsDNA, one strand shown. Put shortly: as §1

For test [1], the target named is T5, GST-ANAC092(1-285) full length (Arabidopsis thaliana, UniProt Q9FKA0 1-285).
T5 sequence: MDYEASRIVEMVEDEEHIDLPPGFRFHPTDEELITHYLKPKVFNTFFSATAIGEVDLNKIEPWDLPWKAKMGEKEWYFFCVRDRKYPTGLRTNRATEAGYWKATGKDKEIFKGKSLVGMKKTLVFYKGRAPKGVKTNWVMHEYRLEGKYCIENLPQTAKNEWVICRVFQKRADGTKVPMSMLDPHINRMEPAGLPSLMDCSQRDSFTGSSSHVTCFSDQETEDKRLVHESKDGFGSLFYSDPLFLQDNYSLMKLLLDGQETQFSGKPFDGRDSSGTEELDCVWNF
As to conditions: protein: recombinant; tags: GST; chain copies: 2; dsDNA, one strand shown. The procedure, abridged:
as §1

In a further test the target is T6, GST-NAP(1-166) (Arabidopsis thaliana, UniProt O49255 1-166).
T6 sequence: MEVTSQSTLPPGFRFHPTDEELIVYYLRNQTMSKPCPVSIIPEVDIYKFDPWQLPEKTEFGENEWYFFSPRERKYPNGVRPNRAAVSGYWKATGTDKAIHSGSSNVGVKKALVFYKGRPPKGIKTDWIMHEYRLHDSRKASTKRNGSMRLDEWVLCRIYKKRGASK
The note with it: protein: recombinant; tags: GST; chain copies: 2; dsDNA, one strand shown. The procedure, abridged:
as §1

Another test has as its target T7, GST-NST2(1-184) (Arabidopsis thaliana, UniProt Q9M274 1-184).
T7 sequence: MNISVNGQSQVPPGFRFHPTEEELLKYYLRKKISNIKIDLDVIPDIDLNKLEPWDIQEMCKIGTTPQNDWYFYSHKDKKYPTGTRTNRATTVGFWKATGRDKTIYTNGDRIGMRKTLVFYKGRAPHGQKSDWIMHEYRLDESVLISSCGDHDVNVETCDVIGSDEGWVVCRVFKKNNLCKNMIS
The note with it: protein: recombinant; tags: GST; chain copies: 2; dsDNA, one strand shown. Put shortly:
as §1

In the next test the target is T8, GST-NTL8 NAC domain (Arabidopsis thaliana, UniProt Q9XIN7 14-156).
T8 sequence: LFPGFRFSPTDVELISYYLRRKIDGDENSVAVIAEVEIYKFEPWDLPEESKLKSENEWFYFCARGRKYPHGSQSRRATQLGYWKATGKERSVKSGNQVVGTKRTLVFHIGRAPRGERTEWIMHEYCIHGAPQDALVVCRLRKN
As to conditions: protein: recombinant; tags: GST; chain copies: 2; dsDNA, one strand shown. The procedure, abridged: as §1

For another test, the target named is T9, GST-SND1(1-203) (Arabidopsis thaliana, UniProt Q9LPI7 1-203).
T9 sequence: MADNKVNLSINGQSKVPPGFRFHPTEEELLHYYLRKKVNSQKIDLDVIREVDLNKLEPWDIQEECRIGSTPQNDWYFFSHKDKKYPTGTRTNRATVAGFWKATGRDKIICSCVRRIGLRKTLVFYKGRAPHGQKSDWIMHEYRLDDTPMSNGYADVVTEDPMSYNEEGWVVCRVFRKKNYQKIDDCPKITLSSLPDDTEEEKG
The note with it: protein: recombinant; tags: GST; chain copies: 2; dsDNA, one strand shown. The procedure, abridged: as §1

The target in the next test is T10, GST-VND3 NAC domain (Arabidopsis thaliana, UniProt Q9FH59 12-162).
T10 sequence: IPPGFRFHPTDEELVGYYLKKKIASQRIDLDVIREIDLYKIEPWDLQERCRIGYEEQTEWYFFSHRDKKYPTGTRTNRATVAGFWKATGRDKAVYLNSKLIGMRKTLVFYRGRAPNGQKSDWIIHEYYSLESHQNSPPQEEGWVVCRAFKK
The note with it: protein: recombinant; tags: GST; chain copies: 2; dsDNA, one strand shown. The procedure, abridged:
as §1

The target in the next test is T11, GST-VND7 NAC domain (Arabidopsis thaliana, UniProt Q9C8W9 9-158).
T11 sequence: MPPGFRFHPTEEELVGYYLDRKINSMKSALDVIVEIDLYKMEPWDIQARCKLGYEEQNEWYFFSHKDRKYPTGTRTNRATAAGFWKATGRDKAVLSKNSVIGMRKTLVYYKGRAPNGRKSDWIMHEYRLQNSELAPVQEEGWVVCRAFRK
The note with it: protein: recombinant; tags: GST; chain copies: 2; dsDNA, one strand shown. The procedure, abridged: as §1

In a further test the target is GST-WRKY1(266-371) (Arabidopsis thaliana, UniProt Q9SI37 266-371). The note with it: protein: recombinant; tags: GST; dsDNA, one strand shown. Put shortly: as §1
Chain of GST-WRKY1(266-371) (Q9SI37 266-371): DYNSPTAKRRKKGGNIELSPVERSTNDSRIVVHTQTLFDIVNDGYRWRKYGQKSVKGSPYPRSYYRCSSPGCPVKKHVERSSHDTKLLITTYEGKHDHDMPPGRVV

Chain of GST-NTL6(1-168) (Q9SCK6 1-168): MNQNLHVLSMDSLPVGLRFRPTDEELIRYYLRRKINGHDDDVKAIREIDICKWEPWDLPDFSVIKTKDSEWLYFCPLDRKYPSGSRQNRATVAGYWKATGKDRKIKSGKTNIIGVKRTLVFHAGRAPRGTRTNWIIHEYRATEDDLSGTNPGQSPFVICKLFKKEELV

Consider ACTAAGTA, for which the binding signal is 0.177 E-score with GST-ANAC092(1-176); 0.429 E-score with GST-NTL6(1-168); 0.19 E-score with GST-ANAC019 NAC domain; 0.216 E-score in the test with GST-ANAC055(1-171); 0.192 E-score in the test with GST-ATAF1 NAC domain; 0.126 E-score in test [1]. In addition, the binding signal was 0.125 E-score with GST-NAP(1-166); 0.252 E-score with GST-NST2(1-184); 0.116 E-score in the test with GST-NTL8 NAC domain; 0.258 E-score with GST-SND1(1-203); 0.279 E-score in the test with GST-VND3 NAC domain; 0.218 E-score with GST-VND7 NAC domain. Besides, the binding signal with GST-WRKY1(266-371) is 0.0999 E-score.
CTACGTTA: the binding signal came to 0.323 E-score with GST-ANAC092(1-176); 0.0691 E-score in the test with GST-NTL6(1-168); 0.152 E-score in the test with GST-ANAC019 NAC domain; 0.144 E-score with GST-ANAC055(1-171); 0.228 E-score with GST-ATAF1 NAC domain; 0.382 E-score in [1]. The binding signal is 0.135 E-score with GST-NAP(1-166); 0.335 E-score with GST-NST2(1-184); 0.478 E-score with GST-SND1(1-203); 0.24 E-score in the test with GST-VND3 NAC domain; 0.164 E-score with GST-VND7 NAC domain; 0.0835 E-score with GST-WRKY1(266-371).
ACGTAACG: the binding signal in the test with GST-ANAC092(1-176) was found to be 0.423 E-score; with GST-NTL6(1-168), 0.0652 E-score; with GST-ANAC019 NAC domain, 0.436 E-score; in the test with GST-ANAC055(1-171) it was 0.389 E-score; in the test with GST-ATAF1 NAC domain, 0.348 E-score; in test [1], 0.438 E-score. Further, the binding signal with GST-NAP(1-166) turned out to be 0.411 E-score; with GST-NST2(1-184), 0.272 E-score; with GST-NTL8 NAC domain, 0.118 E-score; with GST-SND1(1-203) it was 0.415 E-score; with GST-VND3 NAC domain, 0.359 E-score; with GST-VND7 NAC domain it was 0.409 E-score. Also, the binding signal with GST-WRKY1(266-371) turned out to be 0.078 E-score.
Regarding ACGCAAGA, the binding signal with GST-ANAC092(1-176) amounted to 0.449 E-score; with GST-NTL6(1-168), 0.116 E-score; with GST-ANAC019 NAC domain, 0.243 E-score; in the test with GST-ANAC055(1-171) it was 0.264 E-score; in the test with GST-ATAF1 NAC domain, 0.156 E-score; in [1] it was 0.456 E-score. Also, the binding signal with GST-NAP(1-166) came out at 0.285 E-score; in the test with GST-NST2(1-184), 0.315 E-score; with GST-NTL8 NAC domain, 0.128 E-score; with GST-SND1(1-203), 0.405 E-score; with GST-VND3 NAC domain, 0.252 E-score; with GST-VND7 NAC domain, 0.194 E-score. Also, the binding signal with GST-WRKY1(266-371) was found to be 0.123 E-score.
For AAAAGTCA, the binding signal came to 0.142 E-score in the test with GST-ANAC092(1-176); 0.1 E-score in the test with GST-NTL6(1-168); 0.185 E-score with GST-ANAC019 NAC domain; 0.157 E-score with GST-ANAC055(1-171); 0.241 E-score with GST-ATAF1 NAC domain; 0.241 E-score in test [1]. Also, the binding signal is 0.08 E-score in the test with GST-NAP(1-166); 0.274 E-score with GST-NST2(1-184); 0.128 E-score with GST-NTL8 NAC domain; 0.257 E-score in the test with GST-SND1(1-203); 0.13 E-score in the test with GST-VND3 NAC domain; 0.122 E-score in the test with GST-VND7 NAC domain. Also, in the test with GST-WRKY1(266-371), the binding signal amounted to 0.461 E-score.
For CTTACCCC, the binding signal with GST-ANAC092(1-176) was determined as 0.192 E-score; with GST-NTL6(1-168) it was 0.322 E-score; in the test with GST-ANAC019 NAC domain, 0.132 E-score; with GST-ANAC055(1-171), 0.191 E-score; with GST-ATAF1 NAC domain, 0.0855 E-score; in [1], 0.179 E-score. Also, the binding signal is 0.096 E-score in the test with GST-NAP(1-166); 0.175 E-score with GST-NST2(1-184); 0.405 E-score with GST-NTL8 NAC domain; 0.198 E-score with GST-SND1(1-203); 0.101 E-score in the test with GST-VND3 NAC domain; 0.149 E-score in the test with GST-VND7 NAC domain. The binding signal with GST-WRKY1(266-371) was found to be 0.0524 E-score.
